Only some compounds are listed: those with a hit (about 11% of all), similar ones and a draw of the others.
AmpC detergent – AmpC beta-lactamase inhibition with detergent present | AmpC hydrolysis of nitrocefin, absorbance 480 nm, 0.01% Triton | P00811 | 0.041% of 370,000 active | Potency, µM (doses to about 114 µM), inactives show at the top dose activity change, negative = inhibition, usual class: inhibitors;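 further: 0% = no-compound wells and -100% = no-enzyme wells; nearly all actives have a fitted effect of over 25% in size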
Target sequence (P00811 whole entry, looked up): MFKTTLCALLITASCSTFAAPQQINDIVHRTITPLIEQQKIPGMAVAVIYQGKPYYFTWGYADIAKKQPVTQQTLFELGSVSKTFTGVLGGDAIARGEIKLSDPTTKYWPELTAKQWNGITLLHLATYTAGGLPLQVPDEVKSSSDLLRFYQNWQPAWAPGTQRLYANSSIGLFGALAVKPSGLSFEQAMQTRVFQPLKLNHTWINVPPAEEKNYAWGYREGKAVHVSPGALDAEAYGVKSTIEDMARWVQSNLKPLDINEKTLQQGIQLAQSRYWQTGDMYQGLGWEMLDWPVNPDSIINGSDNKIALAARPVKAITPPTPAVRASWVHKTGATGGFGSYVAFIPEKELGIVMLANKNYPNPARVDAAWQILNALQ
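AmpC (5.3 nM in the dispensed reagent) in 20 mM phosphate pH 7.0 with 0.01% (detergent screen) or 0.0001% Triton X-100 was preincubated with compounds for 15 min at room temperature. Nitrocefin was then added from an 800 uM solution, and hydrolysis was followed at 480 nm.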
Pf growth 96h – P. falciparum growth inhibition at 96 hours; P. falciparum luciferase reporter growth, 96 h; Potency, µM (highest dose often 28.7 µM), inactives show top-dose activity change, negative = inhibition, hits mostly inhibitors; 6.9% of 320,000 active; AID 504834
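Compounds incubated with erythrocytes infected by luciferase-expressing P. falciparum (2% hematocrit, 0.05% parasitemia final) for 96 hours, 37 C in 5% CO2. Growth inhibition scored as decreased luciferase luminescence.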
Pf growth 48h – inhibits P. falciparum growth in the first generation, 48 h. P. falciparum luciferase growth in erythrocytes, 48 h. Potency, µM (highest dose often 28.7 µM), inactives show top-dose activity change, negative = inhibition, hits mostly inhibitors. 5.9% of 310,000 active. AID 504832
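In quantitative HTS format, infected erythrocytes bearing luciferase-reporter parasites were treated for a single generation at 37 C. Luminescence after adding detection reagent served as the growth measure.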
AmpC no deterg – blocks E. coli AmpC beta-lactamase in detergent-free assay; 0.52% of 330,000 active; AmpC nitrocefin hydrolysis, absorbance 480 nm, 0.0001% Triton; Potency, µM (doses to about 57.1 µM), for inactives: at the highest dose activity change, negative = inhibition, hits mostly inhibitors;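 further: plate controls were no compound for no effect and no enzyme for full effect; nearly all actives have a fitted effect of over 20% in size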
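20 mM phosphate pH 7.0 + 0.01% (detergent screen) or 0.0001% Triton X-100; 5.3 nM AmpC reagent; cpd preinc 15 min RT; nitrocefin (800 uM stock) to start; A480 q20 s × 4 min; Activity was normalised to no-enzyme and no-compound control wells.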
HCV inh – blocks hepatitis C virus | Huh7.5.1 HCVcc-Cre infection, luciferase reporter, 44 h | Potency, µM (doses to about 41.8 µM), without a hit: at the top dose activity change, negative = inhibition, most hits filed as inhibitors | 3.4% of 340,000 active | AID 651820
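Infectious HCVcc-Cre (~0.5 moi) was added to cells just after compound, with cells seeded 4 h earlier at 1,000 per well. Luciferase activity after 44 h culture reported infection; substrate was incubated 15 min at room temperature before reading.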
AMA1-RON2 inh – AMA1-RON2 (P. falciparum) interaction inhibition; 0.2% of 360,000 active; Potency, µM (titrated, usually from 58.2 µM), for inactives: at the top dose activity change, negative = inhibition, most hits filed as inhibitors; AlphaScreen AMA1-biotinylated RON2 peptide binding;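 further: 0% = vehicle wells and -100% = peptide control; nearly all actives have a fitted effect of over 45% in size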
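AMA1 (3D7) with his tag at 25 nM final met compounds first, then biotinylated RON2 peptide at 25 nM; detection used donor plus acceptor beads, 10 µg/mL apiece, read by AlphaScreen after 30 min at room temperature.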
Starred values were filed as active, the others as inactive; ? = inconclusive; / = no result given; [ ] = remark or other dose. The call rests on the fitted dose curve; in most records, active means well fitted curve in the direction sought with a large enough effect; inconclusive means small, poorly fitted or top-dose-only effect, or another doubt; inactive means no such curve, though single readings can be large; an effect the other way counts as inactive or inconclusive. Unless noted, on the % scale 0 is the no-effect control and ±100 the full control effect; potency means the concentration at half of the fitted maximal effect.

SMILES	AmpC detergent	Pf growth 96h	Pf growth 48h	AmpC no deterg	HCV inh	AMA1-RON2 inh
COc1ccc(Cn2c(CCC(=O)Nc3cc(OC)c(OC)c(OC)c3)nc3cccnc32)cc1	-13%	/	/	/	/	/
O=C(COc1ccc(Br)cc1CNC1CCCC1)Nc1ccccc1	3%	-20%	13µM*	-10%	?	-8%
COc1ccc(C2CC(=O)Oc3c(C(CCN4CCCCC4)c4ccc(N(C)C)cc4)c(OC)cc(OC)c32)cc1 (stereo not drawn)	-1%	9.3µM*	?	178%	-11%	?
CCCc1c(C(=O)Nc2ccc(OC)cc2)cnn1-c1ccccc1	0%	?	8%	10%	-3%	1%
Cc1ccc(C(CNC(=O)Nc2ccc(Cl)cc2)N2CCN(C)CC2)cc1 (stereo not drawn)	-13%	?	?	43%	13µM*	3%
CC1CCN(c2nc3c(c(=O)[nH]c(=O)n3C)n2Cc2ccccc2Cl)CC1	-1%	9.3µM*	-22%	-7%	6%	-2%
c1cc(-c2cccs2)nc(-c2cccs2)c1	?	13%	24%	-17%	15%	-14%
CCCCC1(C)Nc2ccccc2-c2nc3ccccc3n21 (stereo not drawn)	-10%	1.3µM*	2.1µM*	-36%	-26%	28%
Cn1c(SCC(=O)Nc2ccccc2F)nnc1-c1cccnc1	?	?	25%	-4%	15%	-1%
O=C(O)CC1S/C(=N/N=C/c2ccccn2)NC1=O (stereo not drawn)	2%	?	5.2µM*	-4%	17%	-19%
O=c1c2ccccc2c(C=NCCCN2CCOCC2)c(O)n1Cc1ccc2c(c1)OCO2	2%	?	?	197%	-24%	-30%
COc1cc(NC(=O)COc2ccc(F)cc2)nc(OC)n1	?	13µM*	12%	-12%	7%	1%
COCCCNCCCOc1ccc(C(C)(C)c2ccccc2)cc1	2%	29%	?	-1%	?	-20%
CCN(CC)S(=O)(=O)c1ccc(N2CCN(c3cccc(OC)c3)CC2)c([N+](=O)[O-])c1	-14%	9.3µM*	?	-16%	?	?
O=C(Nc1ccc(NC(=O)c2cccs2)cc1)c1ccc(Br)cc1	-7%	/	/	/	/	/
NC(=S)N/N=C/c1cccnc1	/	-12%	-10%	/	/	/
Cc1ccc(NC(=O)Cn2c(=O)n(CC(=O)NCCc3ccccc3)c(=O)c3ccccc32)cc1C	-5%	/	/	/	/	/
CCN(CC)C(=O)C1CCCN(C(=O)CCn2nnnc2CN2CCOCC2)C1 (stereo not drawn)	1%	9%	4%	-10%	22%	8%
Cc1ccc(-n2ncc(C(=O)NCc3ccco3)c2C2CCN(C(=O)OC(C)(C)C)CC2)cc1C	-4%	/	/	/	/	/
COc1cccc(-n2c(=O)c3c(C)c(C(=O)N(C)C)sc3n(Cc3ccc(F)cc3Cl)c2=O)c1	11%	/	/	/	/	/
COC(=O)C1=C(c2cccc(OCc3ccccc3)c2)C[C@@H]2CC[C@H]1N2C(=O)NCc1ccc2[nH]ccc2c1	-4%	?	13µM*	-26%	?	?
CC(C)c1c(C(=O)N/N=C/c2ccc3c(c2)OCO3)nnn1-c1nonc1N	?	24%	18%	-23%	-9%	0%
O=[N+]([O-])c1cccc(-c2nnc(-c3ccccc3)o2)c1	5%	11%	89%	-21%	-23%	10%
CCCCCN1C(C(=O)c2ccccc2)=C(NC(=O)c2ccc(OC)cc2)c2ccccc2S1(=O)=O	30%	/	/	/	/	/
CC1CC(C)CN(C(=O)CCNC(=O)c2ccccc2Cl)C1 (stereo not drawn)	-4%	0.47µM*	0.93µM*	8%	12%	-5%
SMILES	AmpC detergent	Pf growth 96h	Pf growth 48h	AmpC no deterg	HCV inh	AMA1-RON2 inh
COc1ccc(C2C=C(c3ccccc3)Nc3nc(NC(=O)/C=C/c4ccc(Cl)cc4)nn32)cc1 (stereo not drawn)	11%	/	/	/	/	/
O=C(O)c1cccc(N/N=C/c2cc(Br)cc(Br)c2O)c1	-6%	?	74%	-14%	3%	-7%
CC(C)(C)c1ccc(Cn2nnc3c(=O)[nH]c(C4CCN(C(=O)Cc5cccs5)CC4)nc32)cc1	-15%	/	5.9µM*	97%	-21%	-20%
CCn1nc(C)c2c(-c3ccccc3)cc(=O)n(C(C)C(=O)NCc3cccc(OC)c3)c21 (stereo not drawn)	19%	/	/	/	/	/
Clc1ccccc1/C=C/c1ccnc2ccccc12	4%	?	1%	-15%	?	16%
O=C(O)CSCc1cnn(-c2ccccc2)c1-n1cccc1	?	410%	10µM*	-25%	/	28%
Cc1ccccc1C(=O)N1CCCN(C(=O)c2ccccc2C)CC1	?	?	8%	-7%	3%	16%
CC(=O)N1CCCc2cc(S(=O)(=O)N3CCC(C(=O)NCc4cccc(C)c4)CC3)ccc21	-2%	/	/	/	/	/
Cc1cccc(NC(=O)c2cccc(S(=O)(=O)N(C)c3ccccc3)c2)n1	-9%	13µM*	7.4µM*	-32%	?	-4%[11.6 µM]
CCNC(=S)N/N=C/c1c(C)nn(-c2cccc(Cl)c2)c1Cl	-14%	36%	?	-13%	?	-12%
O=C(CN1CCOCC1)Nc1cccc(C(=O)Nc2cccc(C(F)(F)F)c2)c1	-7%	0%	?	39%	-18%	1%
CCN(CC)S(=O)(=O)c1ccc(N2CCOCC2)c(NC(=O)COc2ccccc2)c1	5%	?	9.3µM*	32%	?	-4%

High-throughput results (PubChem)
